Out of some 1,100 compounds screened, about 350 (32%) were called active. Only a sample is shown. A call without a number means that no potency is given here. Potency and affinity values are given separately. Unmarked numbers belong to inactive results. No rule for the calls is given here.
Experiment: CEM21 lymphoblast cell cytotoxicity, dose response, cytotoxicity control for viral fusion inhibitor project, CellTiter-Glo luminescence, cherry-picked (AID 652042)
Details: CEM21 cells viability, CellTiter-Glo ATP luminescence, 24 h; series mostly up to 35 µM

Structure (SMILES)	activity change, negative = cytotoxicity
O=C(NC1CCCCC1)C(c1ccc(Cl)cc1)N(C(=O)c1cnccn1)c1ccc2c(c1)OCO2 (configuration not stated)	inactive
COc1ccc(N2CCn3c2nc2c3c(=O)n(CCCc3ccccc3)c(=O)n2C)c(OC)c1	inactive
CCN1C(=O)[C@H]2[C@@H](c3ccc(C(F)(F)F)cc3)N[C@]3(CCCN(Cc4ccccc4)C3=O)[C@H]2C1=O	inactive
CCC(C(=O)c1ccccc1)N(C(=O)c1ccccc1Cl)N1C(=O)C2C3C=CC(C3)C2C1=O (configuration not stated)	inactive
CC[C@@]1(C(=O)OC)N[C@H](CN(C)S(=O)(=O)c2ccc(-c3ccccc3)cc2)[C@@H]2C(=O)N(Cc3ccccc3)C(=O)[C@@H]21	inactive
O=C(Cc1ccc(Cl)cc1Cl)Nc1ccncc1	inactive
CCN(C[C@H]1N[C@@](CC)(C(=O)OC)[C@H]2C(=O)N(Cc3ccccc3)C(=O)[C@@H]12)C(=O)Nc1ccc(Cl)cc1	inactive
CCN(CC)C(=O)c1ncn2c1C(=O)NC[C@@H]2C	inactive
CCc1ccc2[nH]c(=O)c(C(c3nnnn3Cc3ccc(OC)cc3)N3CCOCC3)cc2c1 (configuration not stated)	inactive
CCc1nnc(NC(=O)[C@@H](NC(=O)c2cccc(S(=O)(=O)N(CC)CC)c2)C(C)C)s1	inactive
Cc1ccc(C(=O)Nc2cccc(C(=O)O)c2)cc1	inactive
COc1ccc(C2N(S(=O)(=O)c3ccc(C)cc3)CCN2S(=O)(=O)c2ccc(C)cc2)cc1	inactive
Cc1ccccc1S(=O)(=O)N1C[C@H]2[C@H]3C(=O)N(C4CCCCC4)C(=O)[C@H]3CC(=O)[C@H]2[C@@H]1c1ccc(Cl)cc1	inactive
O=C(NCc1cccnc1)c1c[nH]c2cc3c(cc2c1=O)OCCO3	inactive
CC[C@@]1(C(=O)OC)N[C@H](CN(C)C(=O)c2ccc(C(C)(C)C)cc2)[C@@H]2C(=O)N(Cc3ccccc3)C(=O)[C@@H]21	inactive
N#Cc1ccc(CSc2nnc(COc3ccccc3)n2-c2ccccc2)cc1	inactive
Cc1cc(C(=O)CN2C(=O)c3ccccc3S2(=O)=O)c(C)n1C(C)C	inactive
O=C(Nc1ccc(S(=O)(=O)N2CCN(Cc3ccccc3)CC2)cc1)c1cnccn1	inactive
O=C(Nc1nc(-c2ccc3c(c2)OCO3)cs1)c1ccncc1	inactive
Cc1ccc2c(CN3CCN(S(=O)(=O)c4ccc5c(c4)OCCO5)CC3)cc(=O)oc2c1C	inactive
Cc1ccc(N2C(=O)CC(c3ccsc3)C3=C2CC(C)(C)CC3=O)cc1 (configuration not stated)	inactive

Structure (SMILES)	activity change, negative = cytotoxicity
CCN(CC)c1ncnc2ccc(Br)cc12	inactive
O=C(N/N=C/c1sc(N2CCOCC2)nc1-c1ccccc1)c1cccc(S(=O)(=O)N2CCOCC2)c1	inactive
O=S(=O)(Nc1nc2ccccc2nc1Nc1cccc(S(=O)(=O)N2CCCCC2)c1)c1ccccc1	inactive
CC(=O)OC1c2ccccc2C(=O)N1c1ccccc1C (configuration not stated)	inactive
O=C1COc2ccc(-c3csc(=Nc4ccc(OC(F)F)cc4)n3CC3CCCO3)cc2N1 (configuration not stated)	inactive
CC1(C(=O)NCc2cccc3ccccc23)CCN1Cc1ccc(-c2ccccc2)o1 (configuration not stated)	inactive
COc1ccc(NC(=O)C2(C)CCN2Cc2ccccc2OC(F)F)cc1OC (configuration not stated)	inactive
CC(=O)C1=C(C)N(Cc2ccc(Cl)cc2)C(=S)NC1c1cccc(Br)c1 (configuration not stated)	inactive
C[C@H](CO)N1C[C@H](C)[C@H](CN(C)S(=O)(=O)c2cccs2)Oc2ccc(NC(=O)C3CCCCC3)cc2CC1=O	inactive
C[C@H](CO)N1C[C@H](C)[C@@H](CN(C)C(=O)NC2CCCCC2)Oc2c(cccc2N(C)C)C1=O	inactive
CCCC#Cc1ccc2c(c1)O[C@@H](CN(C)S(=O)(=O)c1cccc(F)c1)[C@@H](C)CN([C@H](C)CO)S2(=O)=O	inactive
CCCC#Cc1ccc2c(c1)O[C@@H](CN(C)S(=O)(=O)c1cccc(F)c1)[C@@H](C)CN([C@@H](C)CO)S2(=O)=O	inactive
O=c1c2ccccc2nnn1CSc1nnc(COc2ccc(Cl)cc2)n1Cc1ccco1	5.32% [at 8 µM]
CC(NC(=O)c1ccccc1NC(=O)CN1CCc2ccccc2C1)c1ccccc1 (configuration not stated)	inactive
O=C(O)C[C@@H]1C=C[C@@H](NC(=O)Nc2ccccc2)[C@H](CO)O1	inactive
C[C@@H]1CN([C@@H](C)CO)C(=O)c2cccc(NS(=O)(=O)c3cccs3)c2O[C@@H]1CN(C)Cc1ccc(C(F)(F)F)cc1	inactive
O=C(O)C[C@@H]1C=C[C@H](NC(=O)Nc2ccccc2)[C@H](CO)O1	inactive
C[C@H]1Cn2cnc(C(=O)N3CCN(c4ccccc4)CC3)c2C(=O)N1	inactive
O=C(Nc1nc(COc2ccccc2)cs1)C12CC3CC(CC(C3)C1)C2	inactive
C=C1CCN([C@@H](Cc2ccccc2)C(=O)Nc2ccc(OC)cc2)S(=O)(=O)c2ccccc21	inactive
COc1ccccc1NC(=O)N[C@@H]1CC[C@H](CC(=O)N[C@H](C)c2ccccc2)O[C@@H]1CO	inactive

Structure (SMILES)	activity change, negative = cytotoxicity
CN1CCN(c2ccccc2NC(=O)C(Cc2ccccc2)n2cccc2)CC1 (configuration not stated)	inactive
CC(=O)c1ccc(S(=O)(=O)N2CCN(c3nc4c(C)c(C)ccc4cc3C#N)CC2)cc1	inactive
OCC[C@@H]1C[C@@H](O)[C@H](O)[C@]2(OCc3ccccc32)O1	inactive
COc1ccc(NC(=O)Nc2ccc3c(c2)C(=O)N([C@H](C)CO)C[C@H](C)[C@H](CN(C)Cc2ccncc2)OCCCC[C@H](C)O3)cc1	inactive
COc1ccccc1S(=O)(=O)Nc1ccc2c(c1)C(=O)N(C)C[C@@H](OC)[C@@H](C)CN[C@@H](C)CO2	inactive
Cc1ccc2c(c1)[C@H]1[C@H](CO2)[C@H](c2ccccc2)[C@]2(C)C(=O)N(CC3CCCO3)CC(=O)N12 (some centres not stated)	inactive
CCOC(=O)C(C)Oc1cccc2c(=O)n(CC(=O)NCCc3ccc(OC)c(OC)c3)ccc12 (configuration not stated)	inactive
COc1ccc(Cl)cc1NC(=O)CN(C)C(=O)CCCc1c[nH]c2ccccc12	inactive
CC(C)CN(C(=O)C(c1ccccc1)c1ccccc1)c1c(N)n(CC(C)C)c(=O)[nH]c1=O	inactive
O=C(Nc1ccc(Cl)cc1)C1CCCN(C2=NS(=O)(=O)c3ccccc32)C1 (configuration not stated)	inactive
CCS(=O)(=O)Nc1ccc2c(c1)C(=O)N(C)C[C@H](OC)[C@@H](C)CN(C(=O)C1CCC1)[C@H](C)CO2	inactive
CCc1ccc(-c2cn3nc(C)c(C)nc3n2)cc1	inactive
COC(=O)[C@@]1(C)[C@H]2C(=O)N(Cc3ccccc3)C(=O)[C@H]2[C@H]2CN=C(SCC3CC3)N21	inactive
COc1ccc(NC(=O)Nc2ccc3c(c2)C(=O)N([C@H](C)CO)C[C@H](C)[C@H](CN(C)S(=O)(=O)c2ccc(OC)cc2)O3)cc1	inactive
C[C@@H]1CN([C@@H](C)CO)S(=O)(=O)c2ccc(-c3cccc(F)c3)cc2O[C@@H]1CN(C)S(=O)(=O)c1ccc(F)cc1	inactive
COc1ccc(S(=O)(=O)Nc2ccc3c(c2)CC(=O)N([C@@H](C)CO)C[C@H](C)[C@H](CN(C)S(=O)(=O)c2ccc(F)cc2)O3)cc1	inactive
COc1ccc(C(=O)C(C)N(C(=O)c2ccc(Cl)cc2Cl)N2C(=O)C3C4C=CC(C4)C3C2=O)cc1 (configuration not stated)	inactive
COc1ccc(Cn2nnnc2C(c2cc3cc(C)cc(C)c3[nH]c2=O)N2CCOCC2)cc1 (configuration not stated)	inactive
O=C(N(c1ccccn1)c1ccccn1)C12CC3CC(CC(Cl)(C3)C1)C2	inactive
COC(=O)[C@@]1(Cc2ccc(F)cc2)[C@H]2c3cc(C(=O)N(C)C)n(CCO)c3C[C@H]2CN1C(=O)c1ccccc1	inactive
COC(=O)C1CCN(C(=O)COC(=O)c2cc(S(=O)(=O)N3CCOCC3)ccc2C)CC1	inactive

Structure (SMILES)	activity change, negative = cytotoxicity
O=C(COC(=O)c1cc(S(=O)(=O)N2CCOCC2)ccc1O)NCc1ccc2c(c1)OCO2	inactive
O=C(CCCOc1ccc(Cl)cc1Cl)Nc1cc(S(=O)(=O)N2CCOCC2)ccc1N1CCOCC1	inactive
Cc1cc(Cl)ccc1OCCCC(=O)Nc1cc(S(=O)(=O)N2CCOCC2)ccc1N1CCOCC1	inactive
CC(C)(C)C1CCc2onc(C(=O)NCc3ccc(F)cc3)c2C1 (configuration not stated)	inactive
Cn1c(=O)[nH]c2cc3ccccc3cc21	inactive
N#Cc1ccc(CN2CCN(C(=O)CNC(=O)Cc3cccc4ccccc34)CC2)cc1	inactive
CCCCNC(=O)C[C@H]1C[C@@]2(C(=O)OC)C(=C[C@H](C(C)(C)C)O[C@@H]2C)N(Cc2ccc3c(c2)OCO3)C1=O	inactive
C=C(C)CN(CC)c1nc(N)c2c(N)nc3c(c2c1C#N)CC(=O)N3C12CC3CC(CC(C3)C1)C2	inactive
CN(C[C@H](Cc1ccccc1)N(C[C@H](Cc1ccccc1)N(CC1(c2ccccc2)CC1)N=O)N=O)N=O	inactive
COc1ccc2ncn(-c3ccccc3)c2c1	inactive
COC(=O)[C@@]1(C)[C@H]2C(=O)N(Cc3ccccc3)C(=O)[C@H]2[C@H]2CN=C(SCc3ccccc3)N21	inactive
CCOc1ccc2c(c1)-c1c(ssc1=S)C(C)(C)N2C(=O)c1ccco1	inactive
CCn1c(COc2ccc(Cl)cc2)nnc1SCc1nc2ccccc2[nH]1	inactive
COCCCN(C(=S)NC(=O)C12CC3CC(CC(C3)C1)C2)c1c(N)n(Cc2ccccc2)c(=O)[nH]c1=O	inactive
COCCN(C(=O)COC(=O)C12CC3CC(CC(Cl)(C3)C1)C2)c1c(N)n(Cc2ccccc2)c(=O)[nH]c1=O	inactive
CCOc1ccccc1C(=O)NCC(=O)NNC(=O)CN(C)S(=O)(=O)c1ccc(Cl)cc1	inactive
Cc1cc(C)nc(/N=C(\N)Nc2ccc(CC(=O)OC(C)C)cc2)n1	inactive
CCCC[C@H](CN(N=O)[C@@H](Cc1ccccc1)CN(C)N=O)N(CCc1ccccc1)N=O	inactive
CN(C(=O)c1cccc(NC(=O)Cc2cccc(NC(=O)C3CCCN(C(=O)C4CCC4)C3)c2)c1)C1CCC1 (configuration not stated)	inactive
